{
  "source": "PubChem BioAssay (NCI)",
  "note": "This is part of a sample that, as a whole, favours compounds with a hit. Of some 83,000 tested, about 20% had one in any assay.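 A percent growth of 40 corresponds to 60% growth inhibition; 0 means no net growth; -100 means all cells died. Active threshold: below 10.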 A number with no mark means an inactive call. Active and inactive are the calls of the source.",
  "data": [
    {"tested_on": "UACC-257 melanoma", "experiment": "NCI-60 one-dose screen, 48 h (100 = growth as untreated, 0 = no growth, -100 = all killed)", "settings": "10 µM unless noted", "values": [
      {"smiles": "C=C1CCC2C3(C)COC(c4ccc(F)cc4)OC3CCC2(C)C1CC(O)C1=CCOC1=O", "note": "(centres undefined)", "growth": "57.9%"},
      {"smiles": "NS(=O)(=O)c1ccc(N=Nc2c(O)n(CC(=O)Nc3ccccc3Cl)c3ccccc23)cc1", "growth": "53.2%"},
      {"smiles": "Cc1ccccc1[C@H]1C(C(=O)c2ccc(Cl)cc2)C2(N[C@@H]1c1ccccc1)C(=O)Nc1ccc(Cl)cc12", "note": "(some centres undefined)", "growth": "4.82% (active)"},
      {"smiles": "CCCCCCCCc1ccc(S(=O)(=O)Nc2ccc(CC)cc2C(=O)O)cc1", "growth": "91.1%"},
      {"smiles": "CCC(C)(C)c1ccc(OCCCCN2CCN(c3ccncc3)CC2)cc1", "growth": "37.5%"},
      {"smiles": "COc1ccc(C(=O)/C=C/c2ccc(Oc3nc(Nc4ccc(F)cc4)nc(N(C)C)n3)c(OC)c2)cc1", "growth": "42.5%"},
      {"smiles": "S=c1c2ccccc2nc2n1CCc1c-2[nH]c2ccccc12", "growth": "66.1%"},
      {"smiles": "CCOC(=O)COc1c(OC)c(OC)cc2oc(-c3cccc(C(=O)Nc4ccc(Cl)cc4)c3)cc(=O)c12", "growth": "77.2%"}
    ]},
    {"tested_on": "M14 melanoma", "experiment": "NCI-60 one-dose screen, 48 h (100 = growth as untreated, 0 = no growth, -100 = all killed)", "settings": "10 µM unless noted", "values": [
      {"smiles": "C/C(=N\\N=C1/C(=O)Nc2ccc(Cl)cc21)c1ccc2c(c1)Nc1ccccc1S2", "growth": "-20.8% (active)"},
      {"smiles": "CCCSc1nc(NCCc2c[nH]c3ccccc23)c(C#N)c(-c2ccc(F)cc2)n1", "growth": "75.5%"},
      {"smiles": "COc1cc(C2CC(c3cc(OC)c(OC)c(OC)c3)=NN2C(C)=O)ccc1OCc1ccccc1", "note": "(centres undefined)", "growth": "36.9%"},
      {"smiles": "Cc1cc2c(cc1Cl)C(=O)/C(=C/c1ccccc1)O2", "growth": "30.9%"},
      {"smiles": "COc1ccc2[nH]cc(-c3nc(N)nnc3-c3cn(C)c4ncccc34)c2c1", "growth": "33.2%"},
      {"smiles": "Cc1ccc(C(=O)CSc2nc3ccc(F)cc3c(=O)n2-c2ccc(Cl)cc2)cc1", "growth": "56.5%"},
      {"smiles": "CCCCSc1nc(NCCc2c[nH]c3ccccc23)c(C#N)c(-c2ccccc2)n1", "growth": "60.1%"},
      {"smiles": "Cn1cc(-c2nc(N)nnc2-c2c[nH]c3ccc(Br)cc23)c2cccnc21", "growth": "33.9%"},
      {"smiles": "CN(C)CCOc1ccc(C(=O)C2[C@H](c3ccc(Cl)cc3)[C@@H](c3ccccc3)NC23C(=O)Nc2ccc(Br)cc23)cc1", "note": "(some centres undefined)", "growth": "-71.5% (active)"},
      {"smiles": "CN1CCN(/C(=N\\c2sc(-c3ccccc3)nc2-c2ccccc2)c2ccccc2)CC1", "growth": "76.8%"},
      {"smiles": "CCCSc1nc(NCCc2c[nH]c3ccccc23)c(C#N)c(-c2ccccc2)n1", "growth": "83.5%"},
      {"smiles": "CCN(CC)c1ccnc(CNCCSC(c2ccccc2)(c2ccccc2)c2ccc(OC)cc2)c1", "growth": "-74.7% (active)"},
      {"smiles": "COc1cc2oc(-c3cccc(C(=O)Nc4cccc([N+](=O)[O-])c4)c3)cc(=O)c2c(OC)c1OC", "growth": "58.2%"},
      {"smiles": "O=C(COc1ccc(NC(=O)Nc2ccc(Cl)c(Cl)c2)cc1)N=Nc1c(O)[nH]c2ccc([N+](=O)[O-])cc12", "growth": "34.4%"},
      {"smiles": "COc1cc(-c2nc3cc(Cl)c(Cl)cc3[nH]2)ccc1OCc1nnc(-c2cccs2)o1", "growth": "41.8%"},
      {"smiles": "CCCCCCCCc1ccc(C(=O)Nc2ccc(C)cc2C(=O)O)cc1C", "growth": "99.9%"},
      {"smiles": "CCOP(=O)(OCCCl)c1nc(-c2ccc(C)cc2)oc1NCc1ccccc1", "note": "(centres undefined)", "growth": "86.3%"},
      {"smiles": "NS(=O)(=O)c1ccc(N=Nc2c(O)n(CC(=O)Nc3ccccc3)c3ccccc23)cc1", "growth": "11.2%"},
      {"smiles": "CC1(C)CC[C@]2(C(=O)Nc3ccccc3)CC[C@]3(C)C(=CCC4[C@@]5(C)C[C@@H](O)[C@H](O)[C@@](C)(CO)C5CC[C@]43C)C2C1", "note": "(some centres undefined)", "growth": "56.1%"},
      {"smiles": "COc1ccccc1C(=O)NN1C(=O)/C(=C/C2=Cc3ccccc3OC2)SC1=S", "growth": "99.3%"},
      {"smiles": "COc1ccc(NC(=O)[C@H](CO)NC(=O)OC(C)(C)C)cc1C(=O)Nc1cccc(C2CC(=O)c3c(cc(OC)c(OC)c3OC)O2)c1", "note": "(some centres undefined)", "growth": "66%"},
      {"smiles": "COc1ccc(C2(SCCNCc3cc(N(C)C)ccn3)c3ccccc3C=Cc3ccccc32)cc1", "growth": "-44.7% (active)"},
      {"smiles": "COc1ccc2[nH]c(O)c(N=NC(=O)COc3ccc(NC(=O)Nc4ccccc4)cc3)c2c1", "growth": "41.7%"},
      {"smiles": "COc1cc(/C=C/C(=O)c2ccc(C)cc2)ccc1Oc1nc(Nc2ccc(F)cc2)nc(N(C)C)n1", "growth": "56.9%"},
      {"smiles": "CCN(CC)CCOc1ccc(Nc2ncc3cc(-c4ccc(O)c(C#N)c4)c(=O)n(C)c3n2)cc1", "growth": "70.4%"},
      {"smiles": "CC(/C=C1\\SC(=S)N(CCCC(=O)NC(CC(C)C)C(=O)O)C1=O)=C\\c1ccccc1", "note": "(centres undefined)", "growth": "78.6%"}
    ]}
  ]
}
